Reference: PubChem BioAssay (NCI)
About 79,000 compounds went through this panel and 15% of them were active in at least one assay; those are over-represented in the sample as a whole. Active and inactive are the calls of the source. Cut-off read from the data, not from the text of the source: active = growth inhibition above about 70%; inactive = the rest.

Experiments:
[1] = NCI Yeast Anticancer Drug Screen. Data for the rad52 strain (AID 147);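 note: 0% = growth of vehicle-treated control cultures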; settings: S. cerevisiae rad52 mutant growth inhibition, hits give high values
In short: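 Screen used a yeast mutant impaired in DNA repair. After compound exposure, growth was measured. Values reflect inhibition compared with vehicle-treated cells.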

[2] = NCI Yeast Anticancer Drug Screen. Data for the mgt1 strain (AID 153); settings: S. cerevisiae mgt1 mutant growth inhibition, hits give high values
In short: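 Genetically defined yeast (mgt1) treated with compound; inhibition of growth expressed against vehicle-treated controls.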

[3] = NCI Yeast Anticancer Drug Screen. Data for the rad50 strain (AID 155);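 note: 0% = growth of vehicle-only cultures of the same strain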; settings: S. cerevisiae rad50 strain growth inhibition, hits give high values
In short: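 Genetically altered yeast (DNA repair pathway); compound treatment; growth inhibition vs vehicle ctrl.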

[4] = NCI Yeast Anticancer Drug Screen. Data for the mec2-1 strain (AID 157); settings: S. cerevisiae mec2-1 strain, hits give high values
In short: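 Readout is yeast growth inhibition, normalised to vehicle-treated controls, in the mec2-1 strain exposed to compound.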

[5] = NCI Yeast Anticancer Drug Screen. Data for the rad14 strain (AID 159);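 note: 0% = growth of vehicle-treated control cultures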; settings: S. cerevisiae rad14 strain growth inhibition, hits give high values
In short: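 Test compounds were applied to a repair-deficient yeast strain. Its growth was then compared with that of cultures given vehicle alone, and inhibition was expressed relative to those controls.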

[6] = NCI Yeast Anticancer Drug Screen. Data for the sgs1 mgt1 strain (AID 161);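 note: 0% = growth of cultures given vehicle only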; settings: S. cerevisiae sgs1 mgt1 strain, hits give high values
In short: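 This yeast growth screen uses a strain with defined DNA-repair lesions; compound-treated growth is compared with vehicle-treated growth.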

[7] = NCI Yeast Anticancer Drug Screen. Data for the CLN2oe strain (AID 163);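 note: 0% = growth of vehicle-only control cultures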; settings: S. cerevisiae CLN2oe strain, hits give high values
In short: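 Values reflect how much compound exposure reduced yeast growth, referenced to vehicle-exposed cells. Assay organism is a strain with a defined genetic change affecting cell-cycle control.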

[8] = NCI Yeast Anticancer Drug Screen. Data for the cln2 rad14 strain (AID 165);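 note: 0% = growth equal to vehicle treated cultures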; settings: S. cerevisiae cln2 rad14 strain, hits give high values
In short: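 Relative to vehicle controls, growth inhibition of compound-treated cln2 rad14 yeast was recorded.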

[9] = NCI Yeast Anticancer Drug Screen. Data for the bub3 strain (AID 167); settings: S. cerevisiae bub3 mutant strain, hits give high values
In short: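 Yeast carrying a defined mutation is treated with each compound, and growth is compared with that of vehicle-exposed cells to give inhibition.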

[10] = NCI Yeast Anticancer Drug Screen. Data for the mlh1 strain (AID 171);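 note: 0% = growth of vehicle-treated control cultures of the same strain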; settings: S. cerevisiae mlh1 strain growth inhibition, hits give high values
In short: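 Steps: expose the defined-mutant yeast strain to compound; expose a parallel culture to vehicle; measure growth; express compound effect as inhibition relative to the vehicle culture.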

[11] = NCI Yeast Anticancer Drug Screen. Data for the mlh1 rad18 strain (AID 175); settings: S. cerevisiae mlh1 rad18 strain growth inhibition, hits give high values
In short: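 Test agents were incubated with a yeast strain of defined genotype (DNA damage repair defect). Inhibition of growth was derived by comparison with vehicle-exposed cultures.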

[12] = NCI Yeast Anticancer Drug Screen. Data for the rad18 strain (AID 177); settings: S. cerevisiae rad18 mutant growth inhibition, hits give high values
In short: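 A genetically defined yeast mutant impaired in DNA damage repair was treated with test compounds, then its growth was measured against cultures receiving vehicle alone.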

[13] = NCI Yeast Anticancer Drug Screen. Data for the wt1 strain (AID 149);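 note: 0% = growth of vehicle-treated wt1 cultures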; settings: S. cerevisiae wt1 strain (SPY 50644) growth inhibition, hits give high values
In short: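 wt1 yeast, compound-treated; % growth inhibition vs vehicle control.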

[14] = NCI Yeast Anticancer Drug Screen. Data for the rad50EPP+ strain (AID 151);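 note: 0% = growth of vehicle-treated control cultures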; settings: S. cerevisiae rad50 mutant strain, hits give high values
In short: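 Exposing the rad50EPP+ strain to each compound, growth was compared with vehicle-only cultures to give inhibition.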

[15] = NCI Yeast Anticancer Drug Screen. Data for the wt2 strain (AID 169);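 note: 0% = growth of vehicle-treated yeast cultures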; settings: S. cerevisiae wt2 strain growth inhibition, hits give high values
In short: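 Values express reduction in yeast growth under compound treatment, referenced to vehicle-treated cells.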

[16] = NCI Yeast Anticancer Drug Screen. Data for the sgs1 strain (AID 173);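 note: 0% = growth of vehicle-only control cultures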; settings: S. cerevisiae sgs1 mutant, hits give high values
In short: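 Treat defined-mutant yeast with compound; measure growth; calculate inhibition relative to vehicle-treated cells.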

[17] = at 5.0 µM (retest, dose inferred, filed as 0.5)
[18] = at 50.0 µM (retest, dose inferred, filed as 5.0)

Measured: growth inhibition

CC(C)OC(=O)NNc1cccc(Cl)c1
inactive: [1]; at 1.2 µM 1% | [1]; at 3.7 µM 10% | [1]; at 11.0 µM 57% | [2]; at 1.2 µM 0% | [2]; at 3.7 µM 7% | [3]; at 1.2 µM 4% | [3]; at 3.7 µM 26% | [3]; [17] 13% | [4]; at 1.2 µM 0% | [4]; at 3.7 µM 11% | [4]; [17] 21% | [4]; at 11.0 µM 55% | [5]; at 1.2 µM 4% | [5]; at 3.7 µM 12% | [6]; [17] 27% | [7]; at 1.2 µM -7% | [7]; at 3.7 µM -6% | [7]; at 11.0 µM 17% | [7]; at 33.0 µM 53% | [8]; [17] 51% | [9]; at 1.2 µM 3% | [9]; at 3.7 µM 44% | [10]; at 1.2 µM -1% | [10]; at 3.7 µM 4% | [10]; at 11.0 µM 55% | [11]; [17] 69% | [12]; at 1.2 µM 9% | [12]; at 3.7 µM 61%
active: [1]; at 33.0 µM 96% | [1]; at 100.0 µM 97% | [2]; at 11.0 µM 87% | [2]; at 33.0 µM 98% | [2]; at 100.0 µM 99% | [3]; at 11.0 µM 98% | [3]; at 33.0 µM 98% | [3]; [18] 95% | [3]; at 50.0 µM 96.1% | [3]; at 100.0 µM 97% | [4]; at 33.0 µM 96% | [4]; [18] 96% | [4]; at 50.0 µM 99.2% | [4]; at 100.0 µM 98% | [5]; at 11.0 µM 76% | [5]; at 33.0 µM 98% | [5]; at 100.0 µM 98% | [6]; [18] 98% | [6]; at 50.0 µM 96.8% | [7]; at 100.0 µM 84% | [8]; [18] 99% | [8]; at 50.0 µM 97.8% | [9]; [17] 83% | [9]; at 11.0 µM 98% | [9]; at 33.0 µM 98% | [9]; [18] 98% | [9]; at 50.0 µM 99% | [9]; at 100.0 µM 98% | [10]; at 33.0 µM 98% | [10]; at 100.0 µM 99% | [11]; [18] 96% | [11]; at 50.0 µM 98% | [12]; at 11.0 µM 98% | [12]; at 33.0 µM 98% | [12]; at 100.0 µM 98%

Cc1cc(Cl)ccc1NC(=O)/C(Cl)=C(/Cl)C(=O)O
inactive: [13]; at 1.2 µM 0% | [13]; at 3.7 µM -1% | [13]; at 11.0 µM 0% | [13]; at 33.0 µM 11% | [14]; at 1.2 µM 5% | [14]; at 3.7 µM 11% | [14]; at 11.0 µM 25% | [3]; at 1.2 µM 1% | [3]; at 3.7 µM 6% | [3]; [17] -1% | [3]; at 11.0 µM 16% | [3]; [18] 22% | [4]; at 1.2 µM 3% | [4]; at 3.7 µM 6% | [4]; [17] 3% | [4]; at 11.0 µM 11% | [4]; at 33.0 µM 51% | [4]; [18] 23% | [5]; at 1.2 µM 2% | [5]; at 3.7 µM 5% | [5]; at 11.0 µM 13% | [5]; at 33.0 µM 34% | [6]; [17] 0% | [6]; [18] 37% | [7]; at 1.2 µM -1% | [7]; at 3.7 µM 3% | [7]; at 11.0 µM 1% | [7]; at 33.0 µM 11% | [8]; [17] -4% | [8]; [18] 11% | [9]; at 1.2 µM 2% | [9]; at 3.7 µM 4% | [9]; [17] 3% | [9]; at 11.0 µM 12% | [9]; at 33.0 µM 56% | [9]; [18] 37% | [15]; at 1.2 µM 0% | [15]; at 3.7 µM 1% | [15]; at 11.0 µM 5% | [15]; at 33.0 µM 18% | [10]; at 1.2 µM -1% | [10]; at 3.7 µM 2% | [10]; at 11.0 µM 5% | [10]; at 33.0 µM 22% | [16]; at 1.2 µM 2% | [16]; at 3.7 µM 2% | [16]; at 11.0 µM 11% | [16]; at 33.0 µM 55% | [11]; [17] 0% | [11]; [18] 17% | [12]; at 1.2 µM -2% | [12]; at 3.7 µM 0% | [12]; at 11.0 µM 11% | [12]; at 33.0 µM 30%
active: [13]; at 100.0 µM 99% | [14]; at 33.0 µM 78% | [14]; at 100.0 µM 99% | [3]; at 33.0 µM 81% | [3]; at 50.0 µM 99.5% | [3]; at 100.0 µM 99% | [4]; at 50.0 µM 97.7% | [4]; at 100.0 µM 100% | [5]; at 100.0 µM 100% | [6]; at 50.0 µM 99.7% | [7]; at 100.0 µM 99% | [8]; at 50.0 µM 98.8% | [9]; at 50.0 µM 99.6% | [9]; at 100.0 µM 99% | [15]; at 100.0 µM 100% | [10]; at 100.0 µM 100% | [16]; at 100.0 µM 99% | [11]; at 50.0 µM 99.3% | [12]; at 100.0 µM 99%
